Assay results reported in the supplement of paper PMC6555819.

Columns and labels:
Assay in all cases: PBM binding z-score (relative to random genomic background probes); higher = stronger binding; sequences stand for … in GC…GCGATTGACAGCGTAGAATGAAGG
[1] = test system: RARb homodimer (NR concentration 270 nM)
How it was run: (§1)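 Random background probes are the reference for binding z-scores. These scores derive from regression-normalized fluorescence on custom Agilent 4×180K protein-binding microarrays incubated 1 h with ligand-free nuclear receptor dimers. Binding was detected with antibodies against each partner (one per run).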

[2] = test system: RARg:RXRa (NR concentration 270 nM, RXRa partner concentration 90 nM)
How it was run: as §1

[3] = test system: RARg homodimer (NR concentration 270 nM)
How it was run: as §1

[4] = test system: RXRa DBDmut IVT, anti-RXR (DBD mutation: RXRa K156A/R161A, NR concentration 90 nM)
How it was run: as §1

[5] = test system: RXRa homodimer (NR concentration 180 nM)
How it was run: as §1

[6] = test system: THRa:RXRa (NR concentration 90 nM, RXRa partner concentration 90 nM)
How it was run: as §1

[7] = test system: THRa homodimer (NR concentration 90 nM)
How it was run: as §1

[8] = test system: VDR homodimer (NR concentration 270 nM)
How it was run: as §1

| Sequence | PBM binding z-score [1] | PBM binding z-score [2] | PBM binding z-score [3] | PBM binding z-score [4] | PBM binding z-score [5] | PBM binding z-score [6] | PBM binding z-score [7] | PBM binding z-score [8] |
| --- | --- | --- | --- | --- | --- | --- | --- | --- |
| CCTACTGGGCCACGAAAGTTCATTGATTCAGTGA | 3.23 | 2.04 | 2.29 | 1.34 | 1.46 | 1.74 | -0.104 | 4.01 |
| GCATATAGGTAATACAAGGTGCAAGTCCGATTGT | -0.0695 | 0.291 | 0.14 | 0.314 | 0.27 | 1.52 | -0.516 | 0.533 |
| TCTATTAGTTGAATAGGGCAACCGAAACAGCGGA | 0.977 | 0.99 | 0.765 | 0.685 | 0.759 | 0.247 | -0.423 | -0.139 |
| ACGATTAGTTGAGACGAGGGCAACCGATAGGTTG | 0.939 | 0.385 | 0.643 | -0.112 | 0.354 | 2.41 | -0.196 | 0.605 |
| CCGACTGGGGCAGAAAGGTTCCCATACCATCCGG | 0.053 | -0.0575 | 0.0675 | -1.16 | -0.265 | -0.504 | -0.737 | -0.826 |
| CGTCCAAGGTCAACGTCAGTGAAAGAGACTCGAA | 3.98 | 6.3 | 7.13 | 3.49 | 6.13 | 4.04 | 2.55 | 1.8 |
| GATACAGGATCAAGGCCAGAGTACGCGTATTGAT | 0.0211 | 0.189 | 0.325 | -0.499 | 0.195 | -0.265 | -0.214 | 0.147 |
| CCTACTGGGCCATTCAAAGGTCATTGATCATATG | 4.5 | 4.85 | 3.67 | 0.609 | 4.61 | 3.25 | 0.994 | 2.4 |
| AGTCAAAGTTCACTAGGTAACGTCAGATTCAGCT | 3.86 | 5.2 | 5.98 | 4.32 | 4.31 | 1.96 | 0.43 | 3.7 |
| TCTATTAGTTGAAGGGCAACCGGCGAGTCCGTTT | 1.33 | 0.436 | 0.37 | 1.69 | 0.567 | 0.217 | 0.172 | 0.963 |
| GTACCAAGGTGAATAGGTCGATGATGAGTAGGCG | 1.77 | 2.49 | 1.57 | -0.426 | 1.86 | 1.52 | 0.425 | 0.182 |
| CCTACTCGGCCATCAGGTCATTGATATCAACGTT | 3.21 | 2.43 | 2.51 | 1.21 | 1.33 | 3.16 | 3.66 | 2.42 |
| ACAGACAGCTGATGAAGGTAACTCAGGCTATCAT | -0.303 | 0.146 | 0.225 | -0.306 | 0.083 | 0.595 | -0.25 | 0.0545 |
| TTACCAACGTGAGCTGAGGTCGTTGATCCAACTC | 0.839 | 0.0093 | -0.366 | 0.168 | 0.547 | 2.48 | 1.5 | 2.12 |
| TCTTGTAGATCAGCAGGATAAGAAAGCTGGCCAA | -0.798 | -0.461 | -0.47 | 0.379 | -0.273 | -0.557 | -0.84 | -0.775 |
| AATACAGGGTCACTAGGCAAGAGTAGGTACGAAT | 2.95 | 5.02 | 4.81 | 2.61 | 5.45 | 3.48 | 1.19 | 2.42 |
| ATATGTAGGTTATCGGATCATTCAGTTTGCGCAT | 0.853 | 0.837 | 0.866 | 0.702 | 1.12 | 0.794 | 0.624 | 0.764 |
| CCTGCTAGGTCAATGGTCATCTAAAGCAGCTCGC | 2.97 | 3.73 | 4.61 | 1.79 | 2.51 | 2.23 | 0.612 | 0.333 |
| CCTGCTAGGTCATGGTCAGCTAGTCTACAGTATG | 3.22 | 4.05 | 4.82 | 1.84 | 2.76 | 3.03 | 1.25 | 0.287 |
| TCTCGGAGGCCACGAAGGTCAGAGCTTTCCAGAG | 3.74 | 3.08 | 3.36 | 0.442 | 1.88 | 2.12 | -0.105 | 0.706 |
| CTACCAAGGTGAACAAGGTCGTTGTTTACTATTC | 1.97 | 1.78 | 1.27 | 1.63 | 1.9 | 3.23 | 1.76 | 2.16 |
| CCTACTGGGCCATTCAGAGGTCATTGAGCATATG | 4.08 | 4.6 | 3.1 | 0.996 | 3.54 | 3.27 | 1.22 | 3.44 |
| TCATATAGGTTAACAGGTGAAAGTCCGTAAGTTA | 1.85 | 2.13 | 1.57 | 1.53 | 2.09 | 1.39 | 0.525 | 0.443 |
| AGAATGAGGATATACGTAGATCAGGGAAGAAAGT | -0.46 | 0.0404 | 0.424 | -0.474 | -0.0531 | 0.415 | -0.039 | -0.0995 |
| TGAATGAGGTTATAGGATCAGGGAACGTTGCAAA | 0.349 | 1.53 | 0.884 | 0.852 | 2.42 | 2.12 | 0.489 | 0.329 |
| CAAAGTAGGTCAAAGGTCAAAGTCGAGCCAACCA | 5.32 | 8.87 | 7.72 | 3.17 | 10.4 | 4.54 | 1.22 | 3.8 |
